The source of these data is publication PMC7862700, “An all-to-all approach to the identification of sequence-specific readers for epigenetic DNA modifications on cytosine”.

Common to all, as to experiment: DAPPL (digital affinity profiling via proximity ligation, sequencing); 10 mM Tris-HCl pH 7.5, 50 mM NaCl, 1 mM DTT, 4% glycerol, room temperature, 30 min; GST-TFs on glutathione beads, 16-mer random dsDNA library, 0.1% formaldehyde crosslink after washing; high values mean tight binding
Common to all, as to conditions: protein: recombinant; tags: N-terminal GST; dsDNA, one strand shown

In one assay the target is T1, FLI1 (Homo sapiens, UniProt Q01543 1-452).
T1 sequence: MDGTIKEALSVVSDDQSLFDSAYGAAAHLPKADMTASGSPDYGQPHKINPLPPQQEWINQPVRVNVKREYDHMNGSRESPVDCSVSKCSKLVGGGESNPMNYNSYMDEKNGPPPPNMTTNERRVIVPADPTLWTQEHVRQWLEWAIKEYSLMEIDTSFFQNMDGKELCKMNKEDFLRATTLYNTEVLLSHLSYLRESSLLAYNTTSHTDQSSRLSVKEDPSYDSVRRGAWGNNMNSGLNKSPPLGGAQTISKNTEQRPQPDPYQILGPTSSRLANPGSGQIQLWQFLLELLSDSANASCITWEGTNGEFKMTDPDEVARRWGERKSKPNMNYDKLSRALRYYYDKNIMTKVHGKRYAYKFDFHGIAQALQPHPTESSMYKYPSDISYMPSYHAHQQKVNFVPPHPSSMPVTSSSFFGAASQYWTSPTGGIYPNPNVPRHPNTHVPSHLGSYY
The essentials:
(§1)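 Sequencing on an Illumina NextSeq500 followed washing, crosslinking with 0.1% formaldehyde, proximity ligation (BsaI/T4 ligase, 1 h, 37 °C) and PCR amplification of pools that had been incubated for 30 min at room temperature with 200 nmole of a random double-stranded 16-mer DNA library in Tris/NaCl/DTT/glycerol buffer. Each pool held DNA-barcoded human transcription factors, expressed in yeast as GST fusions and captured on glutathione beads, plus a tag-only sample. Binding signal is a hexamer's read frequency for a factor divided by its frequency in the tag-only sample.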

Another assay addresses T2, ELK1 (Homo sapiens, UniProt P19419 1-428).
T2 sequence: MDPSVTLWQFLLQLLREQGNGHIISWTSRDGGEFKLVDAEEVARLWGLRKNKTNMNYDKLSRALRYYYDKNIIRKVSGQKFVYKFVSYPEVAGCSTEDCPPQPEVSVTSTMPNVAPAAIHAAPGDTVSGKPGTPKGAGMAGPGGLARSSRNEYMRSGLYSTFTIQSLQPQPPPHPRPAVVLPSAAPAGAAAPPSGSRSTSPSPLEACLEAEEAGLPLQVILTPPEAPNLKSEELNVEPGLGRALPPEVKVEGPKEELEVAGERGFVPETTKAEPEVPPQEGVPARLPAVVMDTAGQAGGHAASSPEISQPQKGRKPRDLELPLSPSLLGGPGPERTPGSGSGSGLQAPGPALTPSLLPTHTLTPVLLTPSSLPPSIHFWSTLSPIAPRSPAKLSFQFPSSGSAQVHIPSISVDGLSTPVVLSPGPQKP
Summed up: as §1

Another assay deals with T3, GABPA (Homo sapiens, UniProt Q06546 1-454).
T3 sequence: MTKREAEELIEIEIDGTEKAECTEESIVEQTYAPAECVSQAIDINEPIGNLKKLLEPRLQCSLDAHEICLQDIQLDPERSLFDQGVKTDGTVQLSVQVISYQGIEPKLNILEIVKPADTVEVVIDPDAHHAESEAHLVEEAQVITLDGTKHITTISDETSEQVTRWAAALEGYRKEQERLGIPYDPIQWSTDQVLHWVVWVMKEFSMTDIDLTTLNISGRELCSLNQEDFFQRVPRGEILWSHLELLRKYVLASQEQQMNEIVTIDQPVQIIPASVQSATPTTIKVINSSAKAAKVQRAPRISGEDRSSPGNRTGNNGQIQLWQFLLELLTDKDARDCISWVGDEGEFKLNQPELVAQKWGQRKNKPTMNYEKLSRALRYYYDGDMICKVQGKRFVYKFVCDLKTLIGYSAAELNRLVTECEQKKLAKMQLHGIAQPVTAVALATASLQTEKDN
The essentials:
as §1

Another assay addresses T4, ERG (Homo sapiens, UniProt P11308 1-479).
T4 sequence: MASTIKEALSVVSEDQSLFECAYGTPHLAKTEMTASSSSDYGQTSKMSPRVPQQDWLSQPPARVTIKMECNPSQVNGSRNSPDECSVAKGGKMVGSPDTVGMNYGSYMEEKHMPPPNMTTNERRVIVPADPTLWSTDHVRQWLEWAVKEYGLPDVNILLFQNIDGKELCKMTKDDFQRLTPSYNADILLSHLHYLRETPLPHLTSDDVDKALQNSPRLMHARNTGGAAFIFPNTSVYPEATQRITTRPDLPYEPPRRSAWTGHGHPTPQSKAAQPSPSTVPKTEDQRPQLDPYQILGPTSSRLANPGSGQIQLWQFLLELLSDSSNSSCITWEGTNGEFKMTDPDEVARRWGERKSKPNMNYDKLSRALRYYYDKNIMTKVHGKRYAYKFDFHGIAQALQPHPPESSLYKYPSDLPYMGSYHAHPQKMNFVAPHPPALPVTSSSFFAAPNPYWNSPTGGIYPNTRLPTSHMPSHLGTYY
Summed up: as §1

Another assay concerns the target ELF1 (Homo sapiens, UniProt P32519 1-619). The essentials: as §1
The target in a further assay is T5, EHF (Homo sapiens, UniProt Q9NZC4 1-300).
T5 sequence: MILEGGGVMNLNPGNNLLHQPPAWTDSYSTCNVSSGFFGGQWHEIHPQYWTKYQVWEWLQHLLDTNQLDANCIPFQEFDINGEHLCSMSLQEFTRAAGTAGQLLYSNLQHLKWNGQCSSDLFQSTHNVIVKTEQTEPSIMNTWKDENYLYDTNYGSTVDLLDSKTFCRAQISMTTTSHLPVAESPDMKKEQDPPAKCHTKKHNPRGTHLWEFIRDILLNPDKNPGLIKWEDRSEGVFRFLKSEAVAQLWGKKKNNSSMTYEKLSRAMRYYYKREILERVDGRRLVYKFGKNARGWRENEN
Summed up: as §1

Another assay has as its target SPI1 (Homo sapiens, UniProt P17947 1-270). Summed up: as §1
In the next assay the target is SPIB (Homo sapiens, UniProt Q01892 1-262). Summed up: as §1
SPIB, sequence (Q01892 whole entry): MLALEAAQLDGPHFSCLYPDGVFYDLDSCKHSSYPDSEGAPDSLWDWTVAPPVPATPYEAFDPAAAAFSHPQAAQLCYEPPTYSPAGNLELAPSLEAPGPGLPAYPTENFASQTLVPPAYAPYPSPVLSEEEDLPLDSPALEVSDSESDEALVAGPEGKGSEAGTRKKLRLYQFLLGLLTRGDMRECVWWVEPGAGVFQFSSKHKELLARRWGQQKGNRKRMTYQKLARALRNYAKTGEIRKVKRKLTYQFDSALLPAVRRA
The next assay concerns the target T6, ELK3 (Homo sapiens, UniProt P41970 1-407).
T6 sequence: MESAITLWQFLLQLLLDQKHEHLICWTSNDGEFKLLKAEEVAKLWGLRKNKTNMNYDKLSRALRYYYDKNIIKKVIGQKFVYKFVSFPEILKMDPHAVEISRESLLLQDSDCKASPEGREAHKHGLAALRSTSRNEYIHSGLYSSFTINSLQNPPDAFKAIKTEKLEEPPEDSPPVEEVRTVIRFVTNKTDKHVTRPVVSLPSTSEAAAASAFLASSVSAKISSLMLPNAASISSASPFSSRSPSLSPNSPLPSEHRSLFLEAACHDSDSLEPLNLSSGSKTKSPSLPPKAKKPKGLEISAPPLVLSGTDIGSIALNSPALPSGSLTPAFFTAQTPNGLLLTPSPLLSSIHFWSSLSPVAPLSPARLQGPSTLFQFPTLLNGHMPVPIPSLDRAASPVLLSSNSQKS
Summed up:
as §1

In the next assay the target is T7, FEV (Homo sapiens, UniProt Q99581 1-238).
T7 sequence: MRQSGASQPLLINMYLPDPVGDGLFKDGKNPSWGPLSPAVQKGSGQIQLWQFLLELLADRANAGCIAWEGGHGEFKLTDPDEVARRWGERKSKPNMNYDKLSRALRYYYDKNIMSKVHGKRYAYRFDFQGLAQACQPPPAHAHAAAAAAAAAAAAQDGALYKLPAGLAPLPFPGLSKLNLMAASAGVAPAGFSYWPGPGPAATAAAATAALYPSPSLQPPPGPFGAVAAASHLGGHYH
The essentials:
as §1

A further assay addresses ETV5 (Homo sapiens, UniProt P41161 1-510). Summed up:
as §1

The target in the next assay is T8, SPIC (Homo sapiens, UniProt Q8N5J4 1-248).
T8 sequence: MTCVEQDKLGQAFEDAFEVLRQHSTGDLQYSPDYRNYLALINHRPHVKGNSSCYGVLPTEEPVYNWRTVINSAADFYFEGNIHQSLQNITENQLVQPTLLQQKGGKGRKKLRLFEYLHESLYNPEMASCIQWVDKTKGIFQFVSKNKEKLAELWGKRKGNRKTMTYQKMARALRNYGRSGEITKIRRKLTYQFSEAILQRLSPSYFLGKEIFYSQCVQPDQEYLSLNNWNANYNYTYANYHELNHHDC
Summed up:
as §1

The target in another assay is ELF4 (Homo sapiens, UniProt Q99607 1-663). Summed up: as §1
ELF4, sequence (Q99607 whole entry): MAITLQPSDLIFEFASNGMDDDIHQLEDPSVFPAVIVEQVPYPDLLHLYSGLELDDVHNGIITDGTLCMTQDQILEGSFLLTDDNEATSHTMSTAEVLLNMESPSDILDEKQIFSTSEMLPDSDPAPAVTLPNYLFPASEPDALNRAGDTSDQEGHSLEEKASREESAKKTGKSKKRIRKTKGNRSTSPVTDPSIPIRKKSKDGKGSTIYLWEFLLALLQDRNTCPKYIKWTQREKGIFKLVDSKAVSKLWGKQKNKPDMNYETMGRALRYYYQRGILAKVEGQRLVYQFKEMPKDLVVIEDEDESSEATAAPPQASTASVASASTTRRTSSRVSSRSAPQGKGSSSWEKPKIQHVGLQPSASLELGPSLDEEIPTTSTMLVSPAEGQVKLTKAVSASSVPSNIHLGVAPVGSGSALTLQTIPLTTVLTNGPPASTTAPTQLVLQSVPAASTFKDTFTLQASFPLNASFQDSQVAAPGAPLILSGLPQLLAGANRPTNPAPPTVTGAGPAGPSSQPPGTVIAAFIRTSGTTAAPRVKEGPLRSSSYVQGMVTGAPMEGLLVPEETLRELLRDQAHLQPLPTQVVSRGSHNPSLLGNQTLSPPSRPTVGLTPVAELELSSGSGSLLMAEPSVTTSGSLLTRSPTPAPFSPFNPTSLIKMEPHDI
The next assay addresses T9, ERF (Homo sapiens, UniProt P50548 1-548).
T9 sequence: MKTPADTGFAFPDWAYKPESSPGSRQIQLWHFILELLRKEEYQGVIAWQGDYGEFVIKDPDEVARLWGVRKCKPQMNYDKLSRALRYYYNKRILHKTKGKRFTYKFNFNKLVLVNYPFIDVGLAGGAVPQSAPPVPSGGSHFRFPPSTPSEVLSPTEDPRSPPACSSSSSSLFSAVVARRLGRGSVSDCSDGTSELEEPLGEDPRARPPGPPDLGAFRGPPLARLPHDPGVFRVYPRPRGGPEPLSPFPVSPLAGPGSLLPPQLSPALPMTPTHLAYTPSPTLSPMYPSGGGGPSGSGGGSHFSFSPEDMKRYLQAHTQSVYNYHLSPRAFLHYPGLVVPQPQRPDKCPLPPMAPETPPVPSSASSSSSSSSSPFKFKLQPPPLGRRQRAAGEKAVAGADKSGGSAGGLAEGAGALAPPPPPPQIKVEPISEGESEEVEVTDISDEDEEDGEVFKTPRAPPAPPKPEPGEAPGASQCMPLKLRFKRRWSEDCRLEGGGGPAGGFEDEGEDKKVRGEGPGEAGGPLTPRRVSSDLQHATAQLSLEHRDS
Summed up:
as §1

In the next assay the target is T10, ETV3L (Homo sapiens, UniProt Q6ZN32 1-361).
T10 sequence: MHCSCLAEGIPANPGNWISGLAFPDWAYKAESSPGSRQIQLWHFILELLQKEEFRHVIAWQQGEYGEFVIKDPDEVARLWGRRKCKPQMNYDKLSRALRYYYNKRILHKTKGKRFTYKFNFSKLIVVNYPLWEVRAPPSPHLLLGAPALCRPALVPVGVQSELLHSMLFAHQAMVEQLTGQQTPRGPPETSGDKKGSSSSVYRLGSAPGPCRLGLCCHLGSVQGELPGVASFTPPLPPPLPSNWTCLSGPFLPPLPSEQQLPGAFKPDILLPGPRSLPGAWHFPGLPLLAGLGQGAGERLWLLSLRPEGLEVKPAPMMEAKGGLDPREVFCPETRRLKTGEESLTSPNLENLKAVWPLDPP
The essentials:
as §1

In the next assay the target is T11, ETS2 (Homo sapiens, UniProt P15036 1-469).
T11 sequence: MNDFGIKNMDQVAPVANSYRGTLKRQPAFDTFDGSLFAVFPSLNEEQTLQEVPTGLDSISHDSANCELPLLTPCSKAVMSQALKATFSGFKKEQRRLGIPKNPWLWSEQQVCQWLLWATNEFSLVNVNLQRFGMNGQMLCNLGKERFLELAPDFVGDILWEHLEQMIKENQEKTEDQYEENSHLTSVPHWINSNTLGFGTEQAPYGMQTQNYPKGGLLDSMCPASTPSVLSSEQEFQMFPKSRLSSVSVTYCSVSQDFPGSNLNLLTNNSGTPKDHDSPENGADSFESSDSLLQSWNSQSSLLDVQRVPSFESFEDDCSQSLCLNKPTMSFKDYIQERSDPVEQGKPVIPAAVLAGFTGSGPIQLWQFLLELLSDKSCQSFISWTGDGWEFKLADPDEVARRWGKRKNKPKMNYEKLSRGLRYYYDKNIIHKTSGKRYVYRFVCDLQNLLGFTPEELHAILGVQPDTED
The essentials:
as §1

The next assay addresses T12, ETV3 (Homo sapiens, UniProt P41162-2 1-143).
T12 sequence: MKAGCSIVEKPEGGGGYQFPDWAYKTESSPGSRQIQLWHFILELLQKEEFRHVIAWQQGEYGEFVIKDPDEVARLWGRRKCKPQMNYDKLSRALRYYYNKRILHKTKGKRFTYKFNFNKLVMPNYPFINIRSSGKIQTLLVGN
Summed up: as §1

A further assay concerns the target ETV1 (Homo sapiens, UniProt P50549 1-477). The essentials: as §1

ETV5, sequence (P41161 whole entry): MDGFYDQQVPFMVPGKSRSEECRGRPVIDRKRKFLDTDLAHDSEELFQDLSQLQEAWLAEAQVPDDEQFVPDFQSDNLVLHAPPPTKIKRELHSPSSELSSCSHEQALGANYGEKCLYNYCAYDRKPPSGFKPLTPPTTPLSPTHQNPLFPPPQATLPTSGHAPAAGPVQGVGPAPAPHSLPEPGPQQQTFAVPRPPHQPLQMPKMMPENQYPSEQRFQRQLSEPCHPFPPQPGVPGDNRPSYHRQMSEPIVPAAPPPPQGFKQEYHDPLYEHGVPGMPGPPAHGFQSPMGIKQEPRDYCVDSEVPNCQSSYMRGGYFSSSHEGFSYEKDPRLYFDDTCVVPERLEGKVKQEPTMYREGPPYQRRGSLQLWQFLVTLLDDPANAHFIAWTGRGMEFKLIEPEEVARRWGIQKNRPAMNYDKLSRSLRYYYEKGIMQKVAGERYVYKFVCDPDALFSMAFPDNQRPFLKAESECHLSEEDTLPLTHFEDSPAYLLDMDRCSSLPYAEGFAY
ETV1, sequence (P50549 whole entry): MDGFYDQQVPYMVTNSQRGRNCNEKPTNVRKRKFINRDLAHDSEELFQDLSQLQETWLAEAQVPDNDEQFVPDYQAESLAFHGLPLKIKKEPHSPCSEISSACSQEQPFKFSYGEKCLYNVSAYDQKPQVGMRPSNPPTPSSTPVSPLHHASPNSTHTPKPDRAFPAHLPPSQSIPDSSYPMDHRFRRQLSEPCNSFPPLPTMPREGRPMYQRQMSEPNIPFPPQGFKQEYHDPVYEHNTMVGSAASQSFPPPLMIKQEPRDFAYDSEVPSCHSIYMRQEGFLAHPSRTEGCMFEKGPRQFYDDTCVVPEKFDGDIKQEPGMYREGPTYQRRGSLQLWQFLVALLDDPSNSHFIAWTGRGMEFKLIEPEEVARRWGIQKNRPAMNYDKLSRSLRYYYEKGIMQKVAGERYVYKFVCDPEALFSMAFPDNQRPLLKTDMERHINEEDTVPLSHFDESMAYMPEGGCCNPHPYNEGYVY
ELF1, sequence (P32519 whole entry): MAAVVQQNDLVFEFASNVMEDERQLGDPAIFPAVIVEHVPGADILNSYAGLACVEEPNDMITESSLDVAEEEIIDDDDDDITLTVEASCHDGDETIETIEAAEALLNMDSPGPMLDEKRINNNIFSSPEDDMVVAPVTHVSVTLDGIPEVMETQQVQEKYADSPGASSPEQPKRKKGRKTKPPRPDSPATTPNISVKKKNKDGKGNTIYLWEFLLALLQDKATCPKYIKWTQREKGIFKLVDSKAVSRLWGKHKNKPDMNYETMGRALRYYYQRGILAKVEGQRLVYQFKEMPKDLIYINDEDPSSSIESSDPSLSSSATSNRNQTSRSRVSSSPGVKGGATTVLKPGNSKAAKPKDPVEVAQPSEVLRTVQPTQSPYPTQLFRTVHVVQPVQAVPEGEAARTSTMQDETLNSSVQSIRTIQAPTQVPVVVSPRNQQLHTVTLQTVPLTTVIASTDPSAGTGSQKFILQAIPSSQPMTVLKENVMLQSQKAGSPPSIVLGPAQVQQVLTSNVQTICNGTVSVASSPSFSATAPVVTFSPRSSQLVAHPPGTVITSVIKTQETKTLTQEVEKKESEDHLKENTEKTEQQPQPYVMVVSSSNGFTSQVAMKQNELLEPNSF

As for GTCTTG, the binding signal with FLI1 was 1.02 fold enrichment (6-mer frequency, TF over GST control); with ELK1, 1.02 fold enrichment (6-mer frequency, TF over GST control); in the assay with GABPA it was 1.11 fold enrichment (6-mer frequency, TF over GST control); with ERG it was 1.05 fold enrichment (6-mer frequency, TF over GST control); with ELF1 it was 1 fold enrichment (6-mer frequency, TF over GST control); with EHF, 1.09 fold enrichment (6-mer frequency, TF over GST control). Further, the binding signal is 1.01 fold enrichment (6-mer frequency, TF over GST control) with SPI1; 1.04 fold enrichment (6-mer frequency, TF over GST control) in the assay with SPIB; 1.17 fold enrichment (6-mer frequency, TF over GST control) in the assay with ELK3; 1.01 fold enrichment (6-mer frequency, TF over GST control) in the assay with FEV; 1.01 fold enrichment (6-mer frequency, TF over GST control) with ETV5; 1.11 fold enrichment (6-mer frequency, TF over GST control) in the assay with SPIC. Also, the binding signal with ELF4 was 1.06 fold enrichment (6-mer frequency, TF over GST control); with ERF it was 1.15 fold enrichment (6-mer frequency, TF over GST control); in the assay with ETV3L, 1.04 fold enrichment (6-mer frequency, TF over GST control); with ETS2, 1 fold enrichment (6-mer frequency, TF over GST control); with ETV3, 1 fold enrichment (6-mer frequency, TF over GST control).

Regarding CCGATG, the binding signal with FLI1 was 1.07 fold enrichment (6-mer frequency, TF over GST control); with ELK1, 1.1 fold enrichment (6-mer frequency, TF over GST control); in the assay with GABPA, 1.18 fold enrichment (6-mer frequency, TF over GST control); in the assay with ERG it was 1.06 fold enrichment (6-mer frequency, TF over GST control); with EHF, 1.03 fold enrichment (6-mer frequency, TF over GST control); with SPI1, 1.08 fold enrichment (6-mer frequency, TF over GST control). The binding signal was 1.2 fold enrichment (6-mer frequency, TF over GST control) with SPIB; 1.08 fold enrichment (6-mer frequency, TF over GST control) with FEV; 1.11 fold enrichment (6-mer frequency, TF over GST control) with ETV5; 1.2 fold enrichment (6-mer frequency, TF over GST control) with SPIC; 1.14 fold enrichment (6-mer frequency, TF over GST control) in the assay with ELF4; 1.1 fold enrichment (6-mer frequency, TF over GST control) in the assay with ETV1. Besides, the binding signal with ERF is 1.1 fold enrichment (6-mer frequency, TF over GST control); with ETV3L, 1.1 fold enrichment (6-mer frequency, TF over GST control); in the assay with ETV3 it was 1.12 fold enrichment (6-mer frequency, TF over GST control).
